Compound activity: PubChem BioAssay, National Center for Advancing Translational Sciences (NCATS)
HTT cytoprotect – qHTS Multiplex Assay to Identify Dual Action Probes in a Cell Model of Huntington: Cytoprotection (ATP); 0.14% of 230,000 active; AID 1471, 2008; PC12 HTT-Q103 induced, cytoprotection, ATP luminescence, 40 h; Potency, µM (highest dose often 56.4 µM), for inactives: cytoprotection (ATP increase), most hits filed as activators; active = well fitted curve in the direction sought with a large enough effect; inconclusive = small, poorly fitted or top-dose-only effect, or another doubt; inactive = no such curve, though single readings can be large; an effect the other way counts as inactive or inconclusive; also: potency is read from the fitted curve at half-maximal effect; % of control where 0% means no effect; nearly all actives have a fitted effect of over 45% in size
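PC12 cells stably carrying ecdysone-inducible Htt exon 1 (Q103)–GFP were induced with 100 nM tebufenozide (final) alongside library compounds in a dose series. Cytoprotection was scored as retained ATP by ATPlite luminescence.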
PNC inhibitor – High Content Assay for Compounds that inhibit the Assembly of the Perinucleolar Compartment; PC3M PTB-GFP, PNC prevalence imaging, 16 h; active compounds read low; activity change (PNC), negative = inhibition, % at 10 µM; 3.1% of 140,000 active; AID 2417, 2010;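 active = readout at or below -70, meaning at least 70% loss of cells showing the perinucleolar compartment, a nuclear body marking cancer cells; inconclusive = readout between -30 and a set limit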;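 also: plate controls were DMSO wells for no effect and camptothecin positive control wells for full effect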
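PC3M cells stably expressing PTB-GFP, 750–1000 cells/well, treated 16 h at 37 °C with compound (23 nl of library stock), in duplicate. After paraformaldehyde fixation and Hoechst stain, imaged at 20x; PNC prevalence scored by image analysis.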
RGS12 GoLoco inh – qHTS Assay for Inhibitors of RGS12 GoLoco Motif Activity (Red Fluorophore). AID 880, 2007. Guanine nucleotide-binding protein G(i) subunit alpha-1 (Homo sapiens), P63096. Gai1:RGS12 GoLoco peptide FP, rhodamine, 10 min. 0.44% of 230,000 active. Potency, µM (top dose mostly 61.6 µM), for the others: top-dose activity, negative = inhibition, most hits filed as inhibitors; active = well fitted inhibition curve with a large enough effect, not every such curve was filed as active; inactive = no such curve, though single readings can be large or run the other way; also: potency is read from the fitted curve at half-maximal effect; % is scaled to controls: 0 for no effect and ±100 for the full control effect; nearly all actives have a fitted effect of over 30% in size
Target sequence (P63096 whole entry, looked up): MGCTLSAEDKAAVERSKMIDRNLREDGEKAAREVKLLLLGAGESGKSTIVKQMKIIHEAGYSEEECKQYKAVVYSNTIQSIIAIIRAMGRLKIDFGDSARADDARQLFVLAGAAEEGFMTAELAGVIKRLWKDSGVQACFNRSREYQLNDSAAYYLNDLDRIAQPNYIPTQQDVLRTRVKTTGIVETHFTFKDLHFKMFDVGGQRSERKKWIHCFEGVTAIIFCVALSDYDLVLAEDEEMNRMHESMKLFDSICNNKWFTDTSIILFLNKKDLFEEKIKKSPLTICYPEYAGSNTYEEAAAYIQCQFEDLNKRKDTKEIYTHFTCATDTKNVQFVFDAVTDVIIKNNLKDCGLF
ALDH1A1 block – qHTS Assay for Inhibitors of Aldehyde Dehydrogenase 1 (ALDH1A1). Potency, µM (series often up to 75.3 µM), inactives show at the top dose activity, negative = inhibition, usual class: inhibitors. 7.3% of 220,000 active. Purified ALDH1A1, NADH fluorescence, propionaldehyde substrate;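 also: potency is read from the fitted curve at half-maximal effect; plate controls were no enzyme wells and a reference inhibitor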
Target sequence (P00352 whole entry, looked up): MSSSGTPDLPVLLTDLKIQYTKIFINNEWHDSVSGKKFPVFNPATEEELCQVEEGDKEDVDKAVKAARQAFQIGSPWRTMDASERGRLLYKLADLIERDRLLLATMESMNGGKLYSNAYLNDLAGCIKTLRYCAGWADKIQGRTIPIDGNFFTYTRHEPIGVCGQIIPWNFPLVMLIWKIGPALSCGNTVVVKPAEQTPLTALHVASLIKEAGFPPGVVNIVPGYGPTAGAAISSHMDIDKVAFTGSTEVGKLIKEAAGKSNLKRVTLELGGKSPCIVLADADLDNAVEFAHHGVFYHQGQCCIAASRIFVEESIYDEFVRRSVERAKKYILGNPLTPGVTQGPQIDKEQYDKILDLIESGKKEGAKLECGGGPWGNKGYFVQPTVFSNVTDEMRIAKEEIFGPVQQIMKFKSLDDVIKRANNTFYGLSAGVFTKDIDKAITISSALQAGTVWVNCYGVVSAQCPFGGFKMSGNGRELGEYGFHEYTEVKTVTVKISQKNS
HttQ103 aggreg – qHTS Multiplex Assay to Identify Dual Action Probes in a Cell Model of Huntington: Aggregate Formation (GFP); PC12 HttQ103-GFP aggregates, Acumen cytometry, 40 h; Potency, µM (doses to about 46.1 µM), without a hit: at the highest dose activity change, negative = inhibition, most hits filed as inhibitors; 1.1% of 220,000 active; AID 1688, 2009; active = well fitted curve in the direction sought with a large enough effect; inconclusive = small, poorly fitted or top-dose-only effect, or another doubt; inactive = no such curve, though single readings can be large; an effect the other way counts as inactive or inconclusive; also: potency is read from the fitted curve at half-maximal effect; % is scaled to controls: 0 for no effect and ±100 for the full control effect; nearly all actives have a fitted effect of over 60% in size
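Aggregates are detected as GFP objects 1–25 µm with signal 6 STDEV over background in lysates of induced PC12 cells. These carry Huntingtin exon 1 with 103 glutamines fused to GFP under an ecdysone promoter; compounds titrated.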
HPGD inh – qHTS Assay for Inhibitors of HPGD (15-Hydroxyprostaglandin Dehydrogenase) | 15-hydroxyprostaglandin dehydrogenase [NAD(+)] (Homo sapiens), P15428 | purified HPGD, NADH fluorescence kinetic, PGE2 substrate | Potency, µM, inactives show at the highest dose activity change, negative = inhibition, hits mostly inhibitors | 4.3% of 150,000 active | AID 894, 2007; also: potency is read from the fitted curve at half-maximal effect; % is scaled to controls: 0 for no effect and ±100 for the full control effect
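20 nM HPGD preincubated 15 min at room temperature with compound in 50 mM Tris-HCl pH 8, 0.01% Tween 20. Started with 1 mM NAD+ and 30 uM prostaglandin E2; NADH fluorescence (360/450 nm) read 5 times over 30-s intervals, last minus first.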
* = called active by the depositor; u = inconclusive; x = no result shown; ! = repeats disagree; [ ] = dose if it differs, or a comment. Most compounds without a hit are left out; they make up all but 11% or so of the library. Unless noted, calls follow the shape of the dose curve; as a rule, active = well fitted inhibition curve with a large enough effect (not every such curve was filed as active); inconclusive = small, poorly fitted or top-dose-only effect, or another doubt; inactive = no such curve, though single readings can be large or run the other way.

SMILES	HTT cytoprotect	PNC inhibitor	RGS12 GoLoco inh	ALDH1A1 block	HttQ103 aggreg	HPGD inh
CN(C)S(=O)(=O)c1ccc(NC(=O)CCNC(=O)c2ccc([N+](=O)[O-])cc2)cc1	-9.8%[10 µM]	x	-8.1%	10µM*	-18.0%	x
Cc1ccsc1/C=N/NC(=O)c1ccc2nc[nH]c2c1	-10.3%[10 µM]	-14.5	12.6%	u	5.9%	-20.5%
CCCCCCOC(=O)c1cccnc1	13.1%	x	2.5%	x	5.4%	x
CCOc1ccc(N=Nc2c(=O)[nH]n3c(=O)cc(C)[nH]c23)cc1	-72.4%	7.0	15.9%	-2.0%	-3.2%	39.8µM*
Cc1ncc(N=Nc2ccccc2)c(-c2ccccc2)n1	-16.0%	-26.2	10.2%	-11.0%	-4.1%	-19.4%
COCC(=O)N1CCC[C@@]2(CCN(c3ncccn3)C2)C1	1.2%	x	-6.3%	-7.2%	x	-15.9%
COc1ccccc1C(=O)/C=C/c1ccc(N2CCCCC2)c([N+](=O)[O-])c1	11.0%[10 µM]	u	0.4%	6.31µM*	u	-10.5%
O=C(CSc1nnc(-c2ccncc2)o1)N1CCCCCC1	-2.1%[10 µM]	x	10.2%	-3.4%	-9.9%[9.22 µM]	x
C#CCN1C(=O)C(O)(CC(=O)c2cccc(OC)c2)c2ccccc21 (stereo not given)	37.9%[10 µM]	u	-7.3%	1.58µM*	0.3%	-10.2%
Cc1cc2c(N3CCCCC3C)ncnc2s1 (stereo not given)	2.9%[10 µM]	u	2.7%	2.3%	u	-8.8%
Nc1cccnc1Sc1ccc([N+](=O)[O-])cn1	x	22.6	-11.7%	u	28.2%	10µM*
Cc1ccc(NC(=O)c2scc3c2CCCC3)cc1	x	27.3	3.2%	-10.7%	-12.2%	-7.5%
O=C(O)Cn1nc(-c2ccccc2)c2ccccc21	4.6%	x	x	x	x	x
COc1cc(/C=N/Nc2ccc(Cl)cc2)ccc1OC(=O)c1cccs1	12.6%[1.9 µM]	56.9	3.4%	-23.2%	18.5%	-8.8%
O=C(c1scc2c1CCCC2)N1CCCCC1	7.5%	u	2.9%	-7.9%	18.6%	8.91µM*
COc1cc(CCC(=O)OCC(=O)Nc2ccccc2C(C)C)cc(OC)c1OC	8.9%[10 µM]	-110.8*	5.9%	4.3%	1.0%	0.7%
CCC/C=C(\CCC)C(NC(=O)c1cccs1)c1ccc(C(F)(F)F)cc1 (stereo not given)	-36.0%	x	10.3%	1.9%	x	-9.5%
O=Cc1cccn1-c1sc2c(c1C(=O)O)CCCC2	19.0%[10 µM]	22.0	0.9%	5.0%	12.9%	-10.4%
Cc1ccc(NC(=O)COC(=O)C2(c3ccc(Cl)cc3)CCCC2)cc1	-10.1%[10 µM]	u	14.0%	10µM*	-3.0%	-8.2%
Cc1ccc(S(=O)(=O)CNC(=S)c2ccc3ccccc3c2)cc1	-4.4%[10 µM]	66.8	8.2%	u	-4.1%	-12.9%
O=C1/C(=C/c2cccnc2)Oc2cc(OS(=O)(=O)c3ccc(Cl)cc3)ccc21	-1.6%	u	-5.1%	1.58µM*	-2.7%[9.22 µM]	-23.0%
Cc1ccc(S(=O)(=O)Oc2ccc(/C=C(/NC(=O)c3ccccc3)C(=O)O)cc2)cc1	-29.2%	x	11.9%	12.6µM*	24.8%	x
CCc1c(C)sc(NC(=O)c2ccco2)c1C(=O)N1CCCCC1	1.0%	7.3	28.7%	25.1µM*	15.3%	-4.2%
Cc1ccc(C(NC(=O)N2CCN(C)CC2)C(Cl)Cl)cc1F (stereo not given)	-27.3%	x	13.5%	u	10.0%	x
CCOC(=O)c1ccc(-n2c(CN3CCC(C(N)=O)CC3)nc3ccc([N+](=O)[O-])cc3c2=O)cc1	-4.5%	x	-7.6%	8.91µM*	6.9%	x
SMILES	HTT cytoprotect	PNC inhibitor	RGS12 GoLoco inh	ALDH1A1 block	HttQ103 aggreg	HPGD inh
Cc1cc(CNC(=O)[C@@H]2C[C@H]2[C@@H](NP(=O)(c2ccccc2)c2ccccc2)c2ccccc2)nn1C	-52.1%	x	-3.4%	-0.5%	x	-17.7%
CCCCCC(=O)NNC(=O)Cc1ccc([N+](=O)[O-])cc1	-10.8%	x	-2.1%	-10.0%	26.5%	x
COc1ccc(-c2nnnn2-c2ccccc2OC)cc1	-4.3%	55.6	3.0%	7.94µM*	18.1%	1.3%
COC(=O)CNC(=O)[C@@]1(C)C=C[C@@H](Cc2ccccc2)N1C(=O)OC	u	x	-1.2%	u	x	-14.0%
O=C(CCl)Nc1ccc(N=Nc2ccccc2)cc1	x	-121.9*	-33.7%	0.398µM*	u	-22.6%
O=C(CCl)Nc1ccc(-c2ccccc2)cc1	-6.6%	x	-1.5%	0.251µM*	17.8µM*	x
O=[N+]([O-])c1ccc(Cl)c(/C=N/n2c(-c3cccnc3)n[nH]c2=S)c1	-9.7%[1.9 µM]	3.1	-2.7%	7.94µM*	2.7%	8.91µM*
CC(=O)Oc1ccccc1C(=O)O	10.3%	x	9.6%	6.3%	-2.7%	-17.7%
CCOC(=O)c1c(C)[nH]c(C)c1C(=O)CSc1nnnn1-c1ccccc1	24.1%	20.3	1.0%	31.6µM*	7.3%[9.22 µM]	-3.0%
O=C(c1ccncc1)N1CCC2(CC1)CN(c1ncccn1)C2	-11.5%	x	5.8%	u	x	u
CCN(CC)c1ccc(NC(=S)NC(=O)c2cccs2)cc1	-2.3%[10 µM]	x	10.9%	8.91µM*	25.0%[9.22 µM]	x
O=C1[C@H]2CCC=C[C@H]2[C@H](c2ccccc2Br)N1Cc1ccccc1	-147.1%	x	-0.1%[88.7 µM]	u	x	-11.6%
COc1cccc(NC(=O)Cn2c(=O)n(CCC(=O)NCc3ccco3)c(=O)c3ccccc32)c1	3.16µM*	x	7.3%	-1.0%	20.7%	x
Cc1ccc(N/N=C(/Sc2nnnn2-c2ccccc2)C(=O)c2ccccc2)cc1	x	23.9	2.6%	3.16µM*	10.5%	-11.9%
COC(=O)C1=C(C)NC(C)=C(C(=O)OC)C1c1ccc(-c2cccc([N+](=O)[O-])c2)o1	16.3%[10 µM]	x	-3.2%	x	16.1%[9.22 µM]	x
COc1ccc(N2CCCn3c2nc2c3c(=O)n(Cc3ccccc3F)c(=O)n2C)cc1	-20.2%[0.074 µM]	29.6	3.7%	8.91µM*	-4.5%	-5.6%
COc1ccc(NC(=O)c2ccc3c(=O)n(-c4ccc(OC)cc4OC)c(=S)[nH]c3c2)cc1	-16.4%	x	1.7%	12.6µM*	-31.4%	x
CNC(=O)C1(C)C=CCN1C(=O)c1ccccc1 (stereo not given)	0.6%	27.2	2.0%	6.0%	7.0%	-14.1%
CCCC[C@@H]1C[C@H]1C(NC(=O)c1ccccc1)c1ccc(-c2ccccc2)cc1 (stereo not given in full)	-13.0%	x	-14.2%	-1.5%	x	-17.4%
O=C(O)CC/C(=C\c1ccc(N2CCCC2)c([N+](=O)[O-])c1)c1nc2ccccc2s1	34.0%[10 µM]	x	10.4%	1.26µM*	3.0%[9.22 µM]	x
Oc1ccc(C2=NNC(=NCc3ccc4c(c3)OCO4)SC2)c(O)c1	-26.5%[1.9 µM]	u	-0.9%	u	u	u
Cc1n[nH]c(=S)n1/N=C/c1ccccc1	x	40.8	-8.2%	-6.3%	-9.4%	u
O=P(CCCCCCCCCP(=O)(c1ccccc1)c1ccccc1)(c1ccccc1)c1ccccc1	-124.0%	17.1	3.0%	u	11.2µM*	-2.7%
Cc1cc(O)c(C(C)(C)C)cc1Sc1cc(C(C)(C)C)c(O)cc1C	-235.3%	x	4.9%	u	x	-28.4%
